About 83,000 compounds went through this panel and 20% of them were active in at least one assay; those are over-represented in the sample as a whole.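 Results are percent growth after 48 hours of single-concentration exposure. 100 means growth as in untreated cells, lower positive values show inhibition; negative values down to -100 show cell death.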 Calls of active or inactive are those of the source. How the source made its calls: active means growth percent below 10; inactive means the rest.
Each compound was assayed on K-562 leukemia (assay: NCI-60 one-dose screen, 48 h (100 = growth as untreated, 0 = no growth, -100 = all killed)). Settings: 10 µM unless noted.
`COC(=O)C1=Nc2ccc(F)cc2/C1=C\c1sc(Nc2ccc(O)cc2)nc1O` was tested, and the growth was 23.2% (inactive).
`COc1ccc(OC)c(Nc2nnc(-c3ccc(Cl)cc3)o2)c1` was tested, and the growth was 83.5% (inactive).
`O=C(OC[C@@H]1CO1)c1cccc2c(=O)c3ccccc3[nH]c12` was tested, and the growth was 4.46% (active).
For `CNC(=O)c1c(NC(=O)c2ccc(C(C)(C)C)cc2)sc2c(CN(C)C)c(O)ccc12`, the growth was -29.3% (active).
In the case of `C=C1C(=O)O[C@H]2[C@H]1CC/C(COC(=O)c1cc3cc(F)ccc3[nH]1)=C\CC[C@@]1(C)O[C@@H]21`, the growth is reported as 0.0225% (active).
`COc1ccc2[nH]cc(-c3nc(-c4cn(C)c5ccncc45)cs3)c2c1` was tested, and the growth was -26.3% (active).
`Brc1ccc(-c2cnc3nonc3n2)cc1` was tested, and the growth was 38.7% (inactive).
In the case of `CC(C)CN1CC(C(=O)Nc2ccc3c(c2)-c2ccccc2C3)CC1=O` (stereo not given), the growth is reported as 64.7% [50 µM] (inactive).
For `COc1cc2ncnc(Nc3ccc(F)c(Cl)c3)c2cc1OCC(=O)N1CCN(c2ccc(F)cc2)CC1`, the growth was 83.6% (inactive).
With `COc1ccc(-c2cn(-c3ccc(Cl)cc3)c(SCC(=O)c3ccc([N+](=O)[O-])cc3)n2)cc1` the growth was 102% (inactive).
In the case of `CCN(CC)S(=O)(=O)c1ccc(S(=O)(=O)N2CCC[C@@H](C(=O)N3CCN(C(=O)OC(C)(C)C)CC3)C2)cc1`, the growth is reported as 35% (inactive).
For `O=C(c1ccc(Cl)cc1Cl)N1c2ccccc2Sc2ccccc21`, the growth was -42.2% (active).
In the case of `COc1ccc(C2C3=C(COC3=O)N(CCO)c3cc4c(cc32)OCCO4)cc1OC` (stereo not given), the growth is reported as 27.6% (inactive).
For `N#C/C(=C\c1ccc(-c2ccc(Cl)cc2)o1)c1ccc(Cl)cc1`, the growth was 82.4% (inactive).
`COc1ccc(C2CC(c3ccc(Nc4nc(Nc5ccc(F)cc5)nc(Nc5ccc(F)cc5)n4)cc3)=NN2C(C)=O)cc1` (stereo not given) was tested, and the growth was 83.1% (inactive).
In the case of `CCN(CC)CCOc1nc2c3ccc(Cl)cc3nn2c2ccccc12`, the growth is reported as 1.82% (active).
For `COc1cc2c(cc1O)[C@@]1(C)[C@H](c3ccccc3Br)OC(=O)N1CC2`, the growth was 75% (inactive).
`CC(C)(C)c1cc(C=Nc2cccc(C(F)(F)F)c2)c(O)c(C(C)(C)C)c1` was tested, and the growth was 70.2% (inactive).
With `CCCCCCNc1nc(NCCCCCC)c2[nH]c(NCCCCCC)nc2n1` the growth was -19.2% (active).
With `COc1ccc(C2C(C#N)=C(N)Oc3c2sc2c(Br)cccc32)cc1` (stereo not given) the growth was 9.39% (active).
In the case of `CC(/C=C1\SC(=S)N(CC(=O)NC(Cc2c[nH]c3ccccc23)C(=O)O)C1=O)=C\c1ccccc1` (stereo not given), the growth is reported as 107% (inactive).
In the case of `CCOC(=O)c1c(NC(=O)c2ccc(OC)cc2)sc2c(CN(C)C)c(O)ccc12`, the growth is reported as 24.1% (inactive).
`O=C(CCCCl)NNc1nccc(Nc2ccc(S(=O)(=O)Nc3ccncc3)cc2)n1` was tested, and the growth was 111% (inactive).
In the case of `Nc1ncnc2c1c(-c1ccc(Oc3ccccc3)cc1)nn2CC1SSCC1O` (stereo not given), the growth is reported as 11.2% (inactive).
`COc1ccc(NC(=O)c2sc3nc(C)c(C(O)c4ccccc4)cc3c2N)cc1` (stereo not given) was tested, and the growth was 8.04% (active).
For `COc1cccc(C(=O)OCC(O)C(=O)NC23CC4CC(CC(C4)C2)C3)c1` (stereo not given), the growth was 99.1% (inactive).
For `O=C(CBr)CN1C(=O)c2ccccc2C1=O`, the growth was 89.7% (inactive).
For `O=C(NCc1ccccc1O)c1cccc2ccccc12`, the growth was 55.1% (inactive).
For `CCn1cc(C(=O)NN=C2CCCCCC2)c(=O)c2ccc(C)nc21`, the growth was 72% (inactive).
With `Nc1c(C(=O)Nc2ccccn2)sc2nc3c(cc12)C(O)CCC3` (stereo not given) the growth was 20.6% (inactive).
For `COc1ccc(NC(=O)c2ccc(C(=O)Nc3ccc(OC)cc3OC)cc2)c(OC)c1`, the growth was 110% (inactive).
`O=C(Nc1ncc(Cc2ccccc2Cl)s1)c1cccs1` was tested, and the growth was 16.9% (inactive).
In the case of `COc1ccc2nc3ccccc3c(NCc3ccccc3)c2c1`, the growth is reported as 5.75% (active).
For `Fc1ccc(COc2ccc(Nc3ncnc4sc5c(c34)CCCC5)cc2)cc1`, the growth was 103% (inactive).
In the case of `COc1ccc(C2=Nc3c/c(=C\c4c(O)[nH]c5cc(Cl)ccc45)ccc3=N2)cc1`, the growth is reported as 48.8% (inactive).
With `N#Cc1c(N2CCOCC2)nc(=S)[nH]c1-c1ccccc1` the growth was 93.4% (inactive).
With `O=C1CCC(C(=O)NN(c2ccccc2)c2ccccc2)N1` (stereo not given) the growth was 12.2% (inactive).
`C/C(C=O)=C\c1ccc2c(c1)OCO2` was tested, and the growth was 113% (inactive).
In the case of `COc1cc2c(/C=C3\C(=O)Nc4ccccc43)c(C(=O)O)[nH]c2cc1C`, the growth is reported as 103% (inactive).
For `C/C(=N\Nc1nc(C)cs1)c1cc2ccccc2o1`, the growth was 78.4% (inactive).

Source: PubChem BioAssay (NCI)
